ugtP null kill = kills S. aureus RN4220 lacking UgtP; S. aureus RN4220 ugtP deletion, OD600 growth, 16 h; growth inhibition, % (concentration not given with the values); actives 0.54% (n = 330,000); AID 1259309; in the data active = growth inhibition above about 68%
PfHsp40 yeast = restores yeast growth despite PfHsp40 toxicity | S. cerevisiae expressing PfHsp40, growth rescue, ATP luminescence | growth rescue, % at 12.5 µM | actives 0.68% (n = 340,000); in the data active = growth rescue above about 28%, passing the limit was not always enough;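 note: yeast W303a lacking pdr1 and pdr3 grown in galactose medium; growth measured after three days at 30 °C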
BH1578 lux ind = induces V. cholerae light production without autoinducers; V. cholerae BH1578 lux reporter, luminescence, 6 h; activation, % at 18.7 µM; actives 0.16% (n = 350,000); in the data active = activation mostly above about 9.7%, no sharp cut-off
RN4220 kill = kills Staphylococcus aureus RN4220; S. aureus RN4220 growth, OD600, 16 h; inhibition, % (no concentration beside the values); actives 0.33% (n = 330,000); in the data active = inhibition above about 85%
CCHF vOTU inh = CCHFV vOTU protease inhibition; Pep-AMC fluorescence; inhibition, % at 11.5 µM; actives 0.55% (n = 370,000); AID 651958; in the data active = inhibition above about 30%
Mtb hypoxia rep = inhibitors of hypoxia-regulated fluorescent reporter in Mycobacterium tuberculosis. M. tuberculosis hypoxia-regulated fluorescent reporter, fluorescence. fluorescence inhibition, % (no concentration beside the values). actives 0.1% (n = 300,000); in the data active = fluorescence inhibition mostly above about 23%, no sharp cut-off; inactive = mostly below about 17%
Hits are given with their value; . = inactive; / = no result given. Hits are enriched below; roughly 1.7% of the tested compounds scored in any of these assays.

SMILES | ugtP null kill | PfHsp40 yeast | BH1578 lux ind | RN4220 kill | CCHF vOTU inh | Mtb hypoxia rep
CC(C)C[C@@]12C(=O)N(c3cccc(Cl)c3)C(=O)N1C(c1ccc(F)cc1)C1C(=O)N(C3CCCCC3)C(=O)C12 (stereo not given in full) | . | / | / | . | / | .
Brc1cc(Br)c2nc3c(cc2c1)CCC3 | . | . | . | . | . | 54
CC1=C(C(=O)Nc2ccccc2)C(c2ccc(C)cc2)N=C(Nc2nc3ccccc3o2)N1 (stereo not given) | . | . | . | . | . | 37
COc1ccccc1C1CCN(c2cc(O)ccc2[N+](=O)[O-])CC1 | . | 123.8 | . | . | . | .
COC(=O)[C@@]1(Cc2ccc(F)cc2)C2c3cc(C(=O)N(C)C)n(Cc4ccccc4)c3CC2CN1C(=O)c1ccccc1 (stereo not given in full) | . | / | / | . | / | .
Cc1cc(Br)cc(/C=N/NC(=O)c2ccc3c(c2)OCO3)c1O | / | . | . | / | . | /
O=C(CSc1cccc[n+]1[O-])Nc1ccccc1Oc1ccccc1 | . | 90 | . | . | . | /
Cc1ccc(N(C(=O)Nc2ccccc2)C2=NCC(C)S2)cc1 (stereo not given) | 88 | . | . | . | . | .
CC(C)CC1COCCS(=O)(=O)N1Cc1cccc(F)c1 (stereo not given) | . | / | / | . | / | .
C#CCNC(C)Cc1ccccc1 (stereo not given) | . | / | / | . | / | .
COC(=O)c1ccc(C=NNC(=O)CC(=O)NCCc2ccccc2)cc1 | . | / | / | . | / | .
O=C(NCCC1=CCCCC1)c1c(O)nc2sccn2c1=O | . | 372 | . | . | . | .
O=C1c2ccccc2C2(c3ccccc3)N1CCN2C(=O)C(Cl)(Cl)Cl (stereo not given) | . | 122 | . | . | . | .
O=C(C=Cc1ccco1)NC(=S)Nc1cc(C(F)(F)F)ccc1N1CCOCC1 | 95.9 | / | / | . | / | .
Cc1ccc2nc(Cl)c(C=Nn3c(C)nnc3C)cc2c1 | . | / | / | . | / | .
O=C(COC(=O)c1ccc([N+](=O)[O-])o1)Nc1ccc(N2CCOCC2)cc1 | . | 95 | . | . | . | /
COc1ccc(C=NNC(=O)c2ccccc2)cc1CN1CCN(c2ccc(F)cc2)CC1 | . | / | / | . | / | /
S=C(NCCc1ccc(Cl)cc1)NC1CCCCC1 | / | 200 | . | / | . | /
COc1ccc(C=NNc2nc(-c3cccnc3)nc3ccccc23)cc1OC | . | / | / | . | / | .
C/C=C(\C)C(=O)Nc1cccc(C2=NOC3(C2)C[C@@H](C(N)=O)N(C(=O)c2ccccc2C(=O)c2ccccc2)C3)c1 (stereo not given in full) | / | 51.2 | . | / | . | /
CC(=O)OCC1=C(C(=O)O)N2C(=O)C(NC(=O)c3ccc(COc4ccc(Cl)cc4)o3)C2SC1 (stereo not given) | 100 | . | . | 99 | . | .
COc1ccc(N(C)S(=O)(=O)c2ccc(Cl)c(C(=O)NNC(=O)c3ccccc3O)c2)cc1 | . | 248 | . | . | . | .
O=C(Nc1cccc2ccccc12)c1ccc([N+](=O)[O-])cc1 | . | . | . | . | . | .
CN(C)CC/C=C1/c2ccccc2Sc2ccc(Cl)cc21 | . | . | . | . | . | .
COc1ccc(C=NNC(=O)Cn2nc([N+](=O)[O-])cc2C)c(OC)c1OC | . | / | / | . | / | .
SMILES | ugtP null kill | PfHsp40 yeast | BH1578 lux ind | RN4220 kill | CCHF vOTU inh | Mtb hypoxia rep
O=C(Cc1ccccc1F)Nc1nc(-c2ccc(F)c(F)c2)cs1 | . | 241.9 | . | . | . | .
CC(=NNc1nc(C)c(C)s1)c1ccc([N+](=O)[O-])cc1 | . | / | / | . | / | /
O=C(/C=C/c1ccco1)NC(=S)Nc1ccccc1N1CCCC1 | 98.6 | 58.9 | . | . | . | .
O=C(NC(=S)Nc1nc2c(s1)CCCC2)c1ccc(C(=O)c2ccccc2)cc1 | . | . | . | . | . | .
CCCNC(=O)c1ccc2c(=O)c(O)c(C)[nH]c2c1 | . | . | . | . | . | .
Cn1nc(C(F)(F)F)c(C=NOC(=O)c2ccccc2)c1SCc1ccc(Cl)cc1 | . | / | / | . | / | .
O=C1Nc2ccccc2/C1=C/C(=O)c1cccs1 | 94 | . | . | . | . | /
Cc1cc(C)nc(SCc2ccc(C(=O)N/N=C/c3cccc(O)c3O)cc2)n1 | / | 126 | . | / | . | /
COc1ccc(N=C2SC(=Cc3ccco3)C(=O)N2CC(C)C)cc1 | . | / | / | . | / | .
CCCCCCCCCCOC(=O)C[N+](C)(C)C/C=C(/C)Cl | 100 | . | . | . | . | .
CN1/C(=C\C(=O)COC(=O)c2nccnc2N)C(C)(C)c2ccccc21 | . | . | . | . | . | .
O=C(NC(=S)Nc1nc2c(s1)CSc1ccccc1-2)c1ccccc1 | 83.5 | . | . | . | . | .
O=c1ccsn1Cc1ccccc1 | 87.8 | . | . | . | . | .
c1ccc2c(c1)c1c(c3ccccc32)CN2CCCC2C1 (stereo not given) | / | 76 | . | / | . | /
O=C(NCC1CCCO1)C(=Cc1ccco1)NC(=O)c1ccccc1 (stereo not given) | . | / | / | . | / | .
O=C(C=C(O)c1ccc(Cl)cc1)C(=O)NNC(=O)C(O)(c1ccccc1)c1ccccc1 | 95.2 | . | . | . | . | .
CCCNC(=O)c1ccc2c(=O)c(O)c(-c3ccc(F)cc3)[nH]c2c1 | . | 199 | . | . | / | .
Cc1ccc(NC(=O)c2cc3nc(C)cc(C)n3n2)cc1 | . | 47 | . | . | . | .
O=C(NCCCc1ccccc1)c1c(O)nc2sccn2c1=O | . | 178 | . | . | . | .
COc1ccc(Oc2cc(C)c3cccc(C)c3n2)cc1 | 96 | . | . | . | . | /
C=CCC1c2cccc(C(=O)O)c2C(=O)N1c1cccc(OC)c1 (stereo not given) | . | . | . | . | . | .
COc1cccc(NCc2cc(=O)oc3cc(C)c(O)cc23)c1 | 100 | / | . | 97 | . | .
O=C(CNC(=O)C(c1ccccc1)c1ccccc1)NN=Cc1ccc2c(c1)OCO2 | . | / | / | . | / | .
O=C(NCc1cccnc1)C(=O)NN=Cc1ccc([N+](=O)[O-])cc1 | . | / | / | . | / | .
CSc1nc2c(c(-c3ccccc3)c1C#N)CCC2 | 83 | . | . | . | . | .
Oc1ccc(/C=N/Nc2ccc(C(F)(F)F)cn2)cc1 | / | . | . | / | . | /
O=C(N(c1ccccc1)c1ccccc1)N(c1ccccc1)c1ccccc1 | . | / | . | . | . | .
C(=NN(c1ccccc1)c1ccccc1)c1ccc2c(c1)OCO2 | 95 | / | / | . | / | .
